This is an account of results in PubChem BioAssay AID504408 (Broad Institute, 2011).

Among all 300,000 compounds or so, about 5,200 (1.7%) were called active. For the sample, actives were picked, then their nearest neighbours and some compounds at random. A number with no mark means an inactive call.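 The calls were made as follows: active = mean replicate activation of at least 50% with a set share of replicates each reaching 50%; inconclusive = only one of those two conditions met; inactive = mean below 50% and too few replicates reaching it.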

The nature of this assay: HSF-1 response element luciferase induction – NIH3T3-HGL cells, MG132 stress, luminescence, single point, primary screen (AID 504408).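 Also: 0% = median of the neutral control wells and 100% = twice that signal.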 Particulars: NIH3T3-HGL HSF-1 luciferase reporter, MG132, 8 h; at 9 µM; active compounds read high; 100% = twice DMSO control signal. For orientation: In a reporter assay the amount or activity of a reporter protein is the signal.
In the case of `S=C(Nc1cccc(Cl)c1)Nc1ccc2c(c1)OCCO2`, the activation is 5.58%.

As to `Cc1csc(NC(=O)CSc2nc(=O)n(CCCN(C)C)c3c2CCC3)n1`, the activation is -4.76%.

For the compound `Cc1cc(C(=O)N/N=C\C(Br)=C\c2ccccc2)c(C)o1`, the activation is 112% (active).

In the case of `Cc1nc(-c2ccc(Cl)cc2)sc1C(=O)NN`, the activation is -2.26%.

Regarding `O=C1C=C(c2ccc(Cl)cc2)C(=O)N1Nc1ccccc1`, the activation is 82% (active).

On to `CC(OC(=O)C1CC(=O)N(Cc2ccccc2)C1)C(=O)Nc1ccccc1[N+](=O)[O-]` (stereo not drawn), for which the activation is 8.17%.

As for `O=C(/C(=C/c1cccc(Cl)c1)c1nc2ccccc2[nH]1)c1ccccc1`, the activation is 199% (active).

Take `Cc1ccc(S(=O)(=O)CCC(=O)Nc2nnc(CC(C)C)s2)cc1`: the activation was 16.5%.

With `Cc1n[nH]c(=O)c2c(NC(=O)CSc3ccccc3F)oc(C)c12`, the activation was 6.59%.

As to `Nc1cc(N)nc(SCc2cccc(F)c2)n1`, the activation was 76.5% (active).

As to `O=C(Nc1cccc2ncccc12)c1ccc(-c2ccc(Cl)cc2Cl)o1`, the activation is 38.2%.

Turning to `Cc1ccc(S(=O)(=O)NCCC(=O)OCC(=O)N(C)c2ccccc2)cc1`, the activation is 2.24%.

For the compound `CCn1c2ccccc2c2cc(NC(=O)CNC)ccc21`, the activation is -4.5%.

`CC1(c2nnc(Cc3ccccc3)o2)CC(c2ccccc2F)=NO1` (stereo not drawn): the activation was 4.53%.

Regarding `Nc1ccccc1/C=N\N=C/c1ccccc1N`, the activation is 1.94%.

Turning to `Cc1cc(C)nc(S/C=C/C(=O)c2ccccc2)n1`, the activation was 111% (active).

Turning to `CC(=O)c1sc(N/N=C/c2ccc(C(C)C)cc2)nc1C`, the activation was 59.6% (active).

For the compound `CCS(=O)(=O)c1ccc(-c2cccc(NC(=O)c3ccc(Br)o3)c2)nn1`, the activation is -23.4%.

Turning to `Cc1cc(C(=O)N/N=C/c2ccccc2[N+](=O)[O-])c(C)o1`, the activation was 58.5% (active).

For `Cc1cc(=O)[nH]c(SCC(=O)N2c3ccccc3CC2C)n1` (stereo not drawn), the activation was -7.41%.

Consider `COc1ccc(/C(C)=N/NC(=O)CCC(=O)Nc2ccc(Cl)cc2Cl)c(OC)c1`, for which the activation is 1.67%.

Take `Clc1ccc2nc(CSc3ccccc3)cn2c1`: the activation was 70.2% (active).

Regarding `O=C(O)C1C2C=CC(C2)C1C(=O)NCc1ccccc1` (stereo not drawn), the activation is -13%.

On to `CC(=C/c1ccccc1)/C=N/NC(=O)c1cc(C)oc1C`, for which the activation was 32%.

With `Nc1cc(N)nc(SCc2ccc(Cl)cc2)n1`, the activation is -15.7%.

As for `CCOc1ccccc1Nc1ccc2nonc2c1[N+](=O)[O-]`, the activation is -13.1%.

Turning to `O=C(c1ccc[nH]c1=S)N1CCN(S(=O)(=O)c2ccc(Br)cc2Cl)CC1`, the activation was 58% (active).

With `CCOC(=O)C1=C(CSc2nccn2C)NC(=O)NC1c1ccc(OC)cc1` (stereo not drawn), the activation was 30.7%.

In the case of `COc1ccc(S(=O)(=O)NCCCc2ccccc2)cc1`, the activation was -30.2%.

Consider `Cc1csc2nc(O)c(C(=O)NCCN3CCOCC3)c(=O)n12`, for which the activation is -6.85%.

For `Cc1ccc(-c2cc(C(=O)NC3CCN(Cc4ccccc4)CC3)c3ccccc3n2)cc1`, the activation was 11.6%.

`COc1ccc(C2CC(c3ccc([N+](=O)[O-])cc3)=NN2C(C)=O)cc1` (stereo not drawn): the activation is 22%.

On to `Cc1ccc(C)c(OCCC(=O)OCC(=O)c2ccc3c(c2)NC(=O)CO3)c1`, for which the activation is -12.3%.

With `CCc1noc(C)c1C(=O)Nc1nc(-c2ccccc2)cs1`, the activation is 6.16%.

With `O=C1CC(c2cccc(Cl)c2)CC(O)=C1C=Nc1ccccc1` (stereo not drawn), the activation is 116% (active).

For the compound `COc1cccc(N2CC(NC(=O)c3ccc4ccccc4c3)CC2=O)c1` (stereo not drawn), the activation is -3.4%.

For the compound `O=C(NCc1ccncc1)c1ccc(NS(=O)(=O)c2cccc([N+](=O)[O-])c2)cc1`, the activation is 5.25%.

Consider `CC(C)c1ccc(S(=O)(=O)N2CCN(C(=O)CN3C(=O)NC(C)(c4ccccc4)C3=O)CC2)cc1` (stereo not drawn), for which the activation was -9.21%.

With `O=C(NCCCn1ccnc1)c1cc(-c2ccccc2)on1`, the activation was 52.5% (active).

For `Clc1ccc(-c2csc(-c3ccncc3)n2)cc1`, the activation is 58% (active).

For `CCS(=O)(=O)c1ccc2oc(SCC(=O)N3c4ccccc4CC3C)nc2c1` (stereo not drawn), the activation is -9.09%.

Consider `CC(OC(=O)CCC(=O)c1ccccc1)C(=O)Nc1ccc(F)cc1` (stereo not drawn), for which the activation was -12.9%.

With `COc1ccc(NC(=O)c2cc(-c3ccc(C)cc3)on2)cc1`, the activation was -4.41%.

On to `O=[N+]([O-])c1c(NCCO)cc(Sc2nc3ccccc3s2)c2nonc12`, for which the activation was 229% (active).

`O=C(NNC(=O)c1ccc(Cl)cc1Cl)c1cccs1`: the activation was 25.3%.

For `COc1ccccc1NC(=O)CCN1CCN(c2ccc(Cl)cc2)CC1`, the activation was 0.381%.

Turning to `CCSc1nnc(-c2cc3c(s2)-c2ccccc2CC3)o1`, the activation is 51.8% (active).

As for `O=C1Oc2ccccc2C(=O)/C1=C/c1ccccc1O`, the activation was -36.2%.

In the case of `Cc1cccc(C)c1OCCN1CCOCC1`, the activation was 3.56%.

Take `COc1cc(/C=N\Nc2nc(-c3cccs3)c(NC(C)=O)s2)ccc1O`: the activation was -1.06%.

With `CCOc1ccc(NC(=O)CN(C)C(=O)c2c(C)noc2C)cc1OCC`, the activation was 8.14%.

Take `COc1cccc(N2CC(NS(=O)(=O)c3ccc(Cl)cc3)CC2=O)c1` (stereo not drawn): the activation is 11.2%.

Consider `Cc1nn(C)c(C)c1NS(=O)(=O)c1ccc(OC(F)(F)F)cc1`, for which the activation was 0.0449%.

`COc1ccc(CC(=O)OC(C)C(=O)Nc2ccc(S(N)(=O)=O)cc2)cc1` (stereo not drawn): the activation is -0.48%.

On to `Cc1cc(C)c(C#N)c(SCc2[nH]nc3c2C(c2ccccc2)C(C#N)=C(N)O3)n1` (stereo not drawn), for which the activation is 64% (active).

As to `Cc1ccc(S(=O)(=O)N(C)C)cc1NC(=O)COC(=O)C1COc2ccccc2O1` (stereo not drawn), the activation was -5.78%.

As for `CCCCN(C(=O)c1ccc(S(=O)(=O)N2CCOCC2)cc1)C1CCS(=O)(=O)C1` (stereo not drawn), the activation is -15%.

In the case of `CC1(c2ccccc2)NC(=O)N(CC(=O)Nc2cc(Cl)ccc2N2CCOCC2)C1=O` (stereo not drawn), the activation is -13.3%.

For the compound `O=C(CCCN1C(=O)/C(=C\c2ccco2)SC1=S)Nc1cccc2ccccc12`, the activation is 14.2%.

As for `O=C1[C@H]2[C@@H](c3ccc(F)cc3)N3C(=O)N(c4ccc(C(F)(F)F)cc4)C(=O)[C@@]3(Cc3ccccc3)[C@H]2C(=O)N1C1CCCCC1`, the activation is -4.57%.

For `COC(=O)c1ccc(SCc2ccccc2)nc1`, the activation was 18.6%.

`Cc1ccnc(NC(=O)c2ccoc2C)c1`: the activation is 17.6%.

As for `Cc1ccc(S(=O)(=O)N2CCC(C(=O)OCC(=O)N(C)c3ccccc3)CC2)cc1C`, the activation was -10.4%.

Turning to `COc1ccc(OCCCC(=O)OC(C)C(=O)Nc2ccccc2[N+](=O)[O-])cc1` (stereo not drawn), the activation is 10.9%.

With `COc1cc(/C=N/NC(=O)c2cc(-c3ccccc3C)nc3ccccc23)cc(OC)c1O`, the activation was 18.6%.

On to `CCN(CC(=O)Nc1ccc(C)c(S(=O)(=O)N(C)C)c1)Cc1ccccc1`, for which the activation was 3.82%.

On to `COc1ccc(/C=N/Nc2ccccc2C(=O)O)cc1`, for which the activation is 12.9%.

For the compound `Nc1c(C(=O)Nc2ccc3c(c2)OCCO3)nnn1Cc1ccccc1`, the activation was 43.5%.

`O=C(CSc1ccccn1)N1CCN(S(=O)(=O)c2ccc(Cl)cc2)CC1`: the activation is 9.98%.

As to `Cc1ccc(S(=O)(=O)NCCC(=O)NNC(=O)C2COc3ccccc3O2)cc1` (stereo not drawn), the activation was 5.45%.

In the case of `Cc1cc(O)c(Sc2ccccc2)c(=O)o1`, the activation was -2.42%.

On to `N#C/C(=C/c1cccc([N+](=O)[O-])c1)c1nnc2n1CCCCC2`, for which the activation is -2.78%.

As for `Cc1ccc(OCc2nc3ccccc3n2C)cc1`, the activation is 75.6% (active).

In the case of `O=C1CCCCC1Sc1ccc(Cl)cc1[N+](=O)[O-]` (stereo not drawn), the activation is 8.24%.

For the compound `COc1ccc(S(=O)(=O)NCC(c2ccco2)N2CCOCC2)cc1` (stereo not drawn), the activation was -18.5%.

Take `CCOc1ccc(NC(=O)CN(C)C(=O)COc2cccc(CC)c2)cc1OCC`: the activation is -14.1%.

Turning to `Cc1cccc(NC(=O)c2sc(-c3ccccc3)nc2-c2ccc([N+](=O)[O-])cc2)c1`, the activation was -61.8%.

On to `O=c1[nH]c(CSc2ncc(-c3ccc(F)cc3)n2Cc2ccco2)nc2ccccc12`, for which the activation was 41.8%.

Turning to `COc1ccc(CCNC(=O)C(=O)NCC2CCCN2S(=O)(=O)c2cccs2)cc1OC` (stereo not drawn), the activation is -2.01%.

With `Cn1c(CCN2CCCC2)nc2cc(NS(=O)(=O)c3ccccc3)ccc21`, the activation is -1.14%.

For the compound `Cc1cc(/C=N/Nc2ccc([N+](=O)[O-])cn2)c(C)n1-c1cccc(C(=O)O)c1`, the activation was 2.82%.

In the case of `O=C(NCC(c1ccco1)N1CCc2ccccc21)c1cccc(F)c1` (stereo not drawn), the activation was 33.2%.

In the case of `CCOc1ccc2nc(C(=O)N3CCCC(C)C3)sc2c1` (stereo not drawn), the activation was 76.7% (active).

Take `COc1cc(OC)cc(C(=O)NNC(=O)CNC(=O)c2ccc(Br)o2)c1`: the activation is 12%.

As for `O=C(COc1ccc(Cl)cc1)Nc1ccccc1CO`, the activation is 3.44%.

As for `OCCN1CCN(C(=S)c2ccc(-c3ccccc3)cc2)CC1`, the activation is -5.27%.

Take `Fc1ccc(CSc2nnc(-c3cc4c(s3)-c3ccccc3CC4)o2)cc1`: the activation was 21.9%.

`CCCCC(=O)N/N=C(\C)CC(=O)Nc1cc(Cl)ccc1OC`: the activation was 72.1% (active).

As for `COc1ccc(C(=O)c2c3ccc([N+](=O)[O-])cc3[n+]([O-])n2CCCN)cc1`, the activation is 11.6%.

Take `O=C(NCCC1CCCCN1S(=O)(=O)c1ccc(F)cc1)C(=O)NC1CC1` (stereo not drawn): the activation is 3.8%.

Regarding `O=C(NCCC1CCCCN1S(=O)(=O)c1ccc(Cl)cc1)C(=O)NCc1ccco1` (stereo not drawn), the activation was 22.8%.

For the compound `CC1CCN(c2ccc(-c3ccc(NC(=O)c4ccco4)cc3)nn2)CC1`, the activation is -39.2%.

Take `CC(=O)c1ccc(S(=O)(=O)NC2CC(=O)N(c3ccc4c(c3)OCCO4)C2)cc1` (stereo not drawn): the activation was 8.08%.
